Data reported in the supplement of paper PMC10477191.
± gives the standard deviation of the averaged measurements.

Each molecule was assayed on Drosophila virilis antennal basiconic sensillum AB9 (assay: odor-evoked OSN spike response (post minus pre-stimulus); higher = stronger neuronal excitation). Conditions: odor dilution: 10^-4.
Method: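 Single sensillum recordings from antennal basiconic sensilla of D. virilis. A 500 ms pulse of odorant (10^-4 in mineral oil or DMSO) was delivered; the response is the change in spike frequency between the 1 s pre- and post-stimulus windows (spikes/s).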

Compound	odor-evoked OSN spike response [spikes/s]
CC(C)=O [acetone]	93.7 ± 30
